rRNA inh HTS: selective bacterial rRNA inhibition in E. coli; actives 1.6% (n = 350,000); E. coli WT GFP vs humanized-ribosome RFP mutants, fluorescence, 24 h; stronger effect = lower value; DMSO median 0, no signal -100; GFP signal change (wild-type ribosome), % (concentration not given with the values); AID 720706;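 active = significant combined selectivity score with lowered wild-type GFP, culture density cut under 30%, mutant RFP and density less affected; inactive = any of these conditions unmet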
PvdQ acylase: P. aeruginosa PvdQ acylase inhibition; inhibition, % at 10 µM; purified PvdQ acylase, fluorescence plate reader; AID 488965; actives 0.063% (n = 340,000); in the data active = inhibition above about 30%, passing the limit was not always enough;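 note: 0% = vehicle neutral wells and 100% = reference inhibitor wells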
F508del corr: CFTR F508del correction in bronchial cells; CFBE cells, YFP halide quenching; stimulated with forskolin plus potentiator P3; % fluorescence drop versus neutral controls; AID 720511; activity (quench increase), % at 7.58 µM; actives 0.36% (n = 350,000);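 active = mean added fluorescence quench of at least 8% versus neutral control, with both replicates also reaching 8%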;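 note: cells transiently co-express mutant CFTR-F508del with the halide-sensitive YFP; corrector assay measuring rescue of mutant channel to the surface after 24 h compound exposure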
ARNT TACC3 PPI: ARNT/TACC3 interaction disruption. AlphaScreen His-ARNT PAS-B/GST-TACC3 binding, luminescence; TACC3 fragment carries E629A point mutation. inhibition, % at 9.99 µM. actives 0.66% (n = 390,000). AID 623870. Q9Y6A5;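 active = mean inhibition of replicates at least 50% and at least half of replicates each reaching 50%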;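 note: 0% = complete ARNT plus TACC3 wells and 100% = ARNT alone without TACC3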
ERAP1 inh: blocks human ERAP1 aminopeptidase activity. Q9NZ08. recombinant ERAP1, Leu-AMC fluorescence, 60 min. inhibition, % at 10.7 µM. actives 0.15% (n = 340,000);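 active = mean replicate inhibition of at least 30%, or all replicates individually reaching that 30% level; inactive = mean below 30% and not every replicate reaching it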;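 note: 0% = neutral control wells and 100% = L-leucinethiol positive control wells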
Target sequence (Q9NZ08 whole entry, looked up): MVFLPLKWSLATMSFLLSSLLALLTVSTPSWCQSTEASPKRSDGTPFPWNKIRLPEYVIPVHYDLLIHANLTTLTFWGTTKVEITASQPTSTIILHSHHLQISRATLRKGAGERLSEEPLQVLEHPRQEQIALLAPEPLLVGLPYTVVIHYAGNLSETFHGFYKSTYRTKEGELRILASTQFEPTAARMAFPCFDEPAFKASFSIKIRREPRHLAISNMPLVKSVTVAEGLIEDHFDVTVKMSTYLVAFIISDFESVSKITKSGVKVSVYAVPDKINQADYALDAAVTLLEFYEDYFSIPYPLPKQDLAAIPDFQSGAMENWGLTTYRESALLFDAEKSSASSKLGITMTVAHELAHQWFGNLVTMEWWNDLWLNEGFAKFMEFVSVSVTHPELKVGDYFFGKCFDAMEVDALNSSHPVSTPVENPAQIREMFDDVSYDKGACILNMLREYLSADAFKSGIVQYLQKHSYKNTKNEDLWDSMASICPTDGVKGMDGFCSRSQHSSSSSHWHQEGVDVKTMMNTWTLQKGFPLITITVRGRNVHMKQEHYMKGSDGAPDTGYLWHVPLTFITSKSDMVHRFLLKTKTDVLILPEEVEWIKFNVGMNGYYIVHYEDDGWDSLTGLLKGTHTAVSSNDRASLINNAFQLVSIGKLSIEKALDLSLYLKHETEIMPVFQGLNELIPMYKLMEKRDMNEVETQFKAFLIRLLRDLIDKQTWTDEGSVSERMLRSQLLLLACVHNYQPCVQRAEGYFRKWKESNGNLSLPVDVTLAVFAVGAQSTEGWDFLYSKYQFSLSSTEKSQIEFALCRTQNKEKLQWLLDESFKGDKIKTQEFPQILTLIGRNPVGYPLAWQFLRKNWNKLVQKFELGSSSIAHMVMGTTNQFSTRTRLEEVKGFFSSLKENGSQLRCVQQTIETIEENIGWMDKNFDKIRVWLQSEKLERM
An asterisk follows results filed as active; nt = no result shown. Most compounds without a hit are left out; they make up all but 2.1% or so of the library.

SMILES	rRNA inh HTS	PvdQ acylase	F508del corr	ARNT TACC3 PPI	ERAP1 inh
COc1cc([N+](=O)[O-])cc(/C=N/NC(=O)Cn2nccc2C)c1O	1	-8	2	71*	8
COc1ccc(S(=O)(=O)N2CCCc3nc(C)c(C)cc32)cc1	-15*	nt	-2	nt	-3
Cc1ccc(-c2nc3ccc(NS(=O)(=O)c4ccccc4)cc3[nH]2)o1	-32*	-5	-2	9	-2
COc1ccc(Cc2c(-c3ccc(F)cc3)nc3ccc(C)cn23)c(C)c1	9	nt	4	nt	nt
C[C@H]1CN([C@@H](C)CO)C(=O)c2cc(NS(=O)(=O)c3ccc(F)cc3)ccc2O[C@H]1CN(C)S(=O)(=O)c1ccc(Cl)cc1	3	nt	1	5	1
CC(=O)OC1CCC2(C)C(=CCC3C2CCC2(C)C3CC3ON=C(C)C32)C1 (stereo not given)	0	0	11*	1	1
Cc1c(CC(=O)O)c(=O)oc2c(C)c3occ(-c4ccccc4)c3cc12	-38	0	-3	6	0
O=C(CCN1CCCCC1)N[C@@H]1CC[C@@H](CCn2cc(-c3ccc(F)cc3)nn2)O[C@@H]1CO	1	nt	-2	-8	-3
COc1ccc(C)cc1S(=O)(=O)N(CC(=O)NC1CCCC1)c1ccc(F)cc1	-5	6	-2	46*	-1
CCCOc1ccccc1/C=C(\C#N)C(=O)Nc1cccc(C)n1	-24*	-2	2	-5	1
CNC[C@@H]1Oc2cc(C#CC3CCCCC3)ccc2S(=O)(=O)N([C@@H](C)CO)C[C@H]1C	6	nt	0	26	1
C(=N\N1CCN(Cc2cccc3ccccc23)CC1)/c1cccnc1	-30*	-6	-4	8	0
Cc1oc2c(CN3CCOCC3)c(O)ccc2c(=O)c1-c1ccccc1	-24*	-1	-3	-2	5
CC(C)Cc1ccc(/C=C/C(=O)N2CCCCC2)cc1	2	-10	-1	7	7
COC(=O)c1ccccc1N=Nc1c(C)n[nH]c1C	-7	-12	1	3	2
Cc1ccc(S(=O)(=O)Nc2ccc3c(c2)C(=O)N([C@H](C)CO)C[C@H](C)[C@@H](CN(C)C(=O)Nc2ccc(F)cc2)OCCCC[C@@H](C)O3)cc1	0	nt	-3	-8	-2
COc1cc(/C=C2/SC(=S)N(Cc3ccccc3)C2=O)ccc1OCC(=O)O	-6	5	3	25	0
CSc1nsc(N/N=C/c2ccc3c(c2)OCO3)c1C#N	-29*	-3	2	-1	5
C[C@H]1CN([C@@H](C)CO)C(=O)c2cc(C#CC(C)(C)O)cnc2O[C@H]1CN(C)Cc1cncnc1	5	nt	0	-4	2
Cc1cc(=S)nc(-c2ccccn2)[nH]1	nt	-3	-5	59*	10
O=C(Nc1cccc(S(=O)(=O)N2CCCCCC2)c1)c1ccc(Cl)nc1	-11	-7	-2	-5	-7
CCCC(=O)Nc1ccc2c(c1)C(=O)N(C)C[C@H](OC)[C@@H](C)CN(C)[C@@H](C)CO2	1	nt	-1	-8	-4
CCCC/C(O)=C1\C(=O)CCCC1=NCCc1c(C)[nH]c2ccc(OC)cc12	-18*	13	-1	1	1
CNc1snc(C)c1C(=O)OC(C)C(=O)c1ccc(F)cc1 (stereo not given)	-24*	-17	0	18	-6
Oc1cccc(/C=N/NC(=S)NCCN2CCOCC2)c1O	9	-12	1	69*	2
SMILES	rRNA inh HTS	PvdQ acylase	F508del corr	ARNT TACC3 PPI	ERAP1 inh
CCNC(=S)NNC(=O)CC(C)C	20	-14	9.5*	-1	-3
COc1cccc(CN2[C@H](CO)[C@H](c3ccccc3)C23CN(C(=O)C2CC2)C3)c1	-6	nt	0	nt	3
CCc1nnc(NC(=S)Nc2ccccc2)s1	-1	-11	nt	-4	0
COC(=O)C1=CN(c2ccc(OC)cc2OC)C(N)=C(C#N)C1c1ccc(OC)cc1 (stereo not given)	-26*	nt	-4	nt	nt
N#C[C@@H]1[C@H](c2ccccc2-c2cccc(F)c2)[C@@H](CO)N1C(=O)C1CC1	0	nt	1	nt	-2
Cc1ccc(Oc2coc3cc(O)ccc3c2=O)cc1	-24*	-7	-2	-7	-7
CC1(C(=O)NS(=O)(=O)c2ccc3c(c2)CCO3)CCN1C(=O)c1ccccc1CCc1ccccc1 (stereo not given)	-20*	nt	0	nt	3
Cc1cc(C(=O)c2ccccc2)cc(C)c1O	8	-10	11*	3	1
COC(=O)[C@@]1(Cc2ccccc2)[C@H]2C(=O)N(C)C(=O)[C@H]2[C@H]2CN=C(SCc3ccc(C#N)cc3)N21	-21*	-17	2	0	2
Cc1[nH]n(-c2nc(-c3ccccc3F)cc(=O)[nH]2)c(=O)c1CCO	9	-1	-1	45*	3
Cc1cc(C)cc(NC(=O)Nc2cc(S(=O)(=O)N(C)C)ccc2C)c1	-23*	nt	nt	nt	-5
O=C(O)c1ccccc1Nc1ccc(OC(F)F)cc1	-16*	-3	-2	-5	-2
CC(C)CC#Cc1ccc2c(c1)O[C@@H](CN(C)Cc1ccccn1)[C@H](C)CN([C@H](C)CO)S2(=O)=O	-23*	nt	nt	0	-4
O=C1/C(=C/c2ccc(O)c(O)c2)Oc2cc(O)ccc21	-17	-5	4	30	13
CC(C)NC(=O)N(C)C[C@@H]1Oc2ccccc2CC(=O)N(C)C[C@H]1C	2	nt	nt	nt	nt
C[C@@H]1CN([C@@H](C)CO)C(=O)c2cccc(NC(=O)c3cnccn3)c2O[C@@H]1CN(C)C(=O)Nc1ccc(F)cc1	-1	nt	2	-6	-2
Cc1cc(C(=O)Nc2cccc3c2O[C@H](CN(C)S(=O)(=O)c2cccs2)[C@H](C)CN([C@H](C)CO)C3=O)n(C)n1	0	nt	3	-3	-3
CCCCCCCCCCCCCCCC[n+]1cccc2ccccc21	-32	7	nt	19	108*
O=C(NN1C(=O)/C(=C/c2ccc(O)c([N+](=O)[O-])c2)SC1=S)c1ccccc1Cl	-22*	6	0	26	10
C[C@H](NC(=O)[C@H]1[C@H](CO)[C@H]2Cn3c(ccc(-c4ccncc4)c3=O)[C@@H]1N2C)c1ccccc1	2	nt	-1	-5	-2
CC(C)Nc1nc(Nc2ccc(Cl)cc2F)c2sccc2n1	-60	nt	8.6*	nt	0
O=C(COC(=O)CCCc1nc2ccccc2s1)NC(=O)NCc1ccco1	-19*	-5	1	12	4
